In PubChem BioAssay AID1159580 (chemical genetic matrix, 2015) one finds normalized growth data, which are given here for one compound.

Molecules are shown by their SMILES. Out of some 5,500 compounds screened, about 2,000 (36%) were called active. Roughly 18% stayed inconclusive and do not appear here. Some of the results follow. Values without a mark were called inactive. No stated cut-off is given here; in the data, active means normalized growth mostly below about 0.91 (no sharp cut-off); inconclusive means no clear call, values can overlap the other calls; inactive means mostly above about 0.92.

The nature of this test: chemical genetic growth profiling, strain panel (AID 1159580).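 Further: tested at 20 µM; growth read once vehicle control cultures reached saturation at 30 °C; 1 = growth at the plate median or of vehicle wells.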 The note with it: S. cerevisiae deletion strains, growth OD.

With `CCC1(O)C(=O)OCc2c1cc1n(c2=O)Cc2cc3ccccc3nc2-1` (stereo unspecified), the normalized growth reads like this: (locus YAL013W, strain DEP1, stronger effect = lower value) 0.872 (active); (locus YAL040C, strain CLN3, stronger effect = lower value) 0.953; (locus YCL061C, strain MRC1 (second series), stronger effect = lower value) 0.977; (locus YDR363W, strain ESC2, stronger effect = lower value) 0.724 (active); (locus YER002W, strain NOP16, stronger effect = lower value) 0.971; (locus YGR078C, strain PAC10, stronger effect = lower value) 1.01. Also, the normalized growth runs as follows: (locus YGR229C, strain SMI1, stronger effect = lower value) 0.672 (active); (locus YMR263W, strain SAP30, stronger effect = lower value) 0.98; (locus YMR307W, strain GAS1, stronger effect = lower value) 0.904 (active); (locus YNL128W, strain TEP1, stronger effect = lower value) 0.906; (locus YNL175C, strain NOP13, stronger effect = lower value) 0.998; (locus YNL197C, strain WHI3, stronger effect = lower value) 0.976. Moreover, the normalized growth was 0.897 (active) (locus YNL224C, strain SQS1, stronger effect = lower value); 0.971 (locus YNL322C, strain KRE1, stronger effect = lower value); 0.867 (active) (locus YOR083W, strain WHI5 (second series), stronger effect = lower value); 0.984 (locus YPL241C, strain CIN2, stronger effect = lower value).
